Source: PubChem BioAssay (NCI)
About 83,000 compounds went through this panel and 20% of them were active in at least one assay; those are over-represented in the sample as a whole.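 Cells were grown in 96-well plates and exposed to the test compound at a single concentration for 48 hours; results are reported as percent growth, with values below 10 considered active.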 Unmarked numbers belong to inactive results. The source made the active and inactive calls.

What follows are molecules tested on NCI-H460 lung (assay: NCI-60 one-dose screen, 48 h (100 = growth as untreated, 0 = no growth, -100 = all killed)). Details: 10 µM unless noted.

Row | Structure (SMILES) | growth
1 | CCN(CC)c1ccc(/C=C2\Oc3ccc(O)c(I)c3C2=O)cc1 | 25.5%
2 | CC1(c2ccc(Cl)cc2)OC(=O)CC(=O)O1 | 110%
3 | Cc1csc(NC(c2ccccc2)c2c(C)nc3ccccn23)n1 (stereo unspecified) | 102%
4 | COc1cc(-c2nc(N=Nc3c(O)[nH]c4ccc(Br)cc34)[nH]c(=O)c2C#N)cc(OC)c1OC | 104%
5 | O=C1/C(=C/c2ccc(Cl)cc2)CN(C(=O)CCN2CCC(=NO)CC2)C/C1=C\c1ccc(Cl)cc1 | -67% (active)
6 | Cc1ccc(-c2cc3nc(C(Cl)Cl)nc(-c4ccccc4C)n3n2)cc1 | 81.4%
7 | Nc1cccc(-c2nc3sccn3c2-c2ccnc(NCCNS(=O)(=O)c3ccc(C(F)(F)F)cc3)n2)c1 | 43.5%
8 | FC(F)(F)c1cccc(-c2cn3c(ccc4ccccc43)n2)c1 | 97%
9 | CCCCCCN1CSC(=S)N(CCCCCC)C1 | 100%
10 | Oc1ccc2cc(Br)ccc2c1-c1c(O)ccc2cc(Br)ccc12 | 8.23% (active)
11 | C=C(C)[C@@H]1C[C@H](O)Cc2cc(F)ccc2N1 | 101%
12 | NC1=NC(SCc2ccccc2CCl)c2ncn(Cc3ccccc3CCl)c2N1 (stereo unspecified) | 80.7%
13 | COc1ccc(C(=O)c2cc(OC)c(OC)c(OC)c2OC)cc1O | 13.7%
14 | CNc1ccc(Br)c2c1C(=O)c1ccccc1C2=O | 105%
15 | Cc1cc(N/N=C/c2nc(-c3ccccc3)oc2C)c2cc(Br)ccc2n1 | 73.6%
16 | CC(C)(C)n1cc(-c2ccnc(NCCCNS(=O)(=O)c3ccccc3)c2)c(-c2cccc(O)c2)n1 | 19.1%
